Assay results: PubChem BioAssay (NCI)
About 79,000 compounds went through this panel and 15% of them were active in at least one assay; those are over-represented in the sample as a whole. Active and inactive are the calls of the source. No stated cut-off is given here; in the data, active means growth inhibition above about 70%; inactive means the rest.

How the values were obtained:
[1] = NCI Yeast Anticancer Drug Screen. Data for the rad50 strain (AID 155);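 further: 0% = growth of vehicle-only cultures of the same strain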; conditions: S. cerevisiae rad50 strain growth inhibition; at 50.0 µM; active compounds read high
Method in brief: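 Readout: growth inhibition relative to vehicle-treated cultures. Compound exposure was carried out in a genetically defined yeast strain deficient in DNA damage repair.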

[2] = NCI Yeast Anticancer Drug Screen. Data for the mec2-1 strain (AID 157); conditions: S. cerevisiae mec2-1 strain, at 50.0 µM, active compounds read high
Method in brief: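 Vehicle-treated cultures served as reference for growth inhibition of compound-exposed mec2-1 yeast.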

[3] = NCI Yeast Anticancer Drug Screen. Data for the sgs1 mgt1 strain (AID 161);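 further: 0% = growth of cultures given vehicle only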; conditions: S. cerevisiae sgs1 mgt1 strain, at 50.0 µM, active compounds read high
Method in brief: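 Test agents were incubated with a DNA-repair-mutant yeast strain. Growth was then read and compared against vehicle-treated controls.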

[4] = NCI Yeast Anticancer Drug Screen. Data for the cln2 rad14 strain (AID 165);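 further: 0% = growth equal to vehicle treated cultures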; conditions: S. cerevisiae cln2 rad14 strain, at 50.0 µM, active compounds read high
Method in brief: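 Each compound was tested on cln2 rad14 yeast. Inhibition of growth was calculated against vehicle-exposed controls.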

[5] = NCI Yeast Anticancer Drug Screen. Data for the bub3 strain (AID 167); conditions: S. cerevisiae bub3 mutant strain, at 50.0 µM, active compounds read high
Method in brief: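 Readout: yeast growth inhibition, expressed relative to vehicle-only wells. The test organism is a mutant strain from a panel with lesions in DNA repair or checkpoint genes.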

[6] = NCI Yeast Anticancer Drug Screen. Data for the mlh1 rad18 strain (AID 175); conditions: S. cerevisiae mlh1 rad18 strain growth inhibition; at 50.0 µM; active compounds read high
Method in brief: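 Vehicle-treated cultures served as the reference for growth inhibition in a yeast strain carrying DNA damage repair alterations exposed to each compound.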

Measured: growth inhibition

CNC(=O)SCC(NC(=O)CCC(N)C(=O)O)C(=O)NCC(=O)O (stereo not given)
inactive: [1] -7.45% | [2] 9.55% | [3] 27.4% | [4] 28.4% | [5] 18.4% | [6] 36.3%

O=c1c2c(-c3ccccc3)onc2n(-c2ccccc2)c(=O)n1-c1ccccc1
inactive: [1] -20.4% | [2] 4.5% | [3] 13.2% | [4] -10.6% | [5] -4.2% | [6] 36.5%

CC(NCCOc1ccccc1)c1ccccc1 (stereo not given)
inactive: [1] 9.1% | [2] 33.4% | [3] 3.2% | [4] 10.7% | [5] -0.75% | [6] 9.25%

CC1(C)CC2(C)OC3(C)CC(C)(C)OC3(C)OC2(C)O1 (stereo not given)
inactive: [1] 0.05% | [2] 6.45% | [3] 8.55% | [4] -34.2% | [5] 22.4% | [6] -10.3%

CCOC(=O)C(CO)NC(=O)c1cnc2ccccc2c1 (stereo not given)
inactive: [1] 16.4% | [2] 1.65% | [3] 13.1% | [4] -29.8% | [5] -30.4% | [6] 12.8%

CN(C)c1ncnc2c1ncn2C1OC(CO)C(N)C1O (stereo not given)
inactive: [1] 19.2% | [2] 3% | [3] 26.1% | [4] 0.55% | [5] 28.5% | [6] 20.6%

CN(N=O)c1nc2c(C(N)=O)ncn2s1
inactive: [1] 10.2% | [2] 16.4% | [3] 4.95% | [4] 2.2% | [5] 13.9% | [6] 24.1%

O=C(O)COc1ccccc1P(=O)(c1ccccc1)c1ccccc1
inactive: [1] 23.1% | [2] 17.4% | [3] 9.7% | [4] 35.8% | [5] 22.4% | [6] 23%

COC(=O)CCC(=O)NC1=C(NCc2ccccc2)C(=O)c2ccccc2C1=O
inactive: [1] 26.8% | [2] 12.8% | [3] 31.1% | [4] 36% | [5] 38.9% | [6] 13.6%

C[C@]12CCC(=O)C=C1CC[C@@H]1[C@@H]2[C@@H](O)C[C@@]2(C)[C@H]1CC[C@]2(O)C(=O)CO
inactive: [1] 12.7% | [2] 2.25% | [3] -31.6% | [4] 7% | [5] -30.1% | [6] -35%

O=C1ON=C2C3CC4CC12CC1(C3)C(=O)ON=C41
inactive: [1] -3.05% | [2] -6.45% | [3] -3.8% | [4] -1.9% | [5] -12.1% | [6] -19.8%

Cc1ccccc1N1C(N)=C(C#N)C(C#N)(C#N)C1c1ccccc1 (stereo not given)
inactive: [1] 8.8% | [2] 22.2% | [3] -14.6% | [4] -10.6% | [5] -12.4%
active: [6] 87.8%

O/N=C1\CC2(N3CCOCC3)CCC1(Cc1ccccc1)CC2
inactive: [1] 36% | [2] 52.6% | [3] 60.2% | [4] 55.6% | [5] 38.8% | [6] 49.4%

COc1ccc(OC)c(CCCC(=O)O)c1
inactive: [1] 9.6% | [2] 7.65% | [3] 2.7% | [4] 4.35% | [5] 2.05% | [6] -8.7%

Nc1n[nH]c(=S)s1
inactive: [1] 6.8% | [2] -12.1% | [3] 7.35% | [4] -8.7% | [5] -12.3% | [6] 3.55%

NC(=S)N/N=C1\C(=O)NC(=O)C1c1ccccc1 (stereo not given)
inactive: [1] 4.75% | [2] 1.4% | [3] 3.45% | [4] 0.45% | [5] 15.6% | [6] 6.95%

CN(C)C=Nc1c2c(nc3ccccc13)CCCC2
inactive: [1] -35.4% | [2] -16.4% | [3] -8.8% | [4] 7.4% | [5] 18.9% | [6] 18.4%

CCN1C(=O)C(N=[N+]=[N-])(c2ccccc2)C(=O)c2ccccc21 (stereo not given)
inactive: [1] 10.5% | [2] -8.5% | [3] -16.7% | [4] 6.6% | [5] 2.45% | [6] 0.65%

CCOC(=O)NC(Nc1cc(Cl)ccc1OC)(C(F)(F)F)C(F)(F)F
inactive: [1] 2.5% | [2] -10.5% | [3] -26.1% | [4] 9.65% | [5] 6.85% | [6] -5.2%

CCO/C(O)=C(/C#N)C(=O)NC1=NCCCCC1
inactive: [1] 6.15% | [2] 8.25% | [3] 4.75% | [4] -43% | [5] 4.65% | [6] 16.4%

O=C1C=C(C2OC(CI)C(O)C2O)C(=O)N1 (stereo not given)
inactive: [1] -0.45% | [2] 23.1% | [3] 11.5% | [4] -14.4% | [5] 23.2% | [6] -2.05%

O=C1CC(c2ccc(Cl)cc2)C(=O)O1 (stereo not given)
inactive: [1] -10.5% | [2] 12% | [3] 1.6% | [4] 3.2% | [5] -23.4% | [6] -15.1%

CCOC(=O)CCC(N)C(N)=O (stereo not given)
inactive: [1] 28.2% | [2] -6.45% | [3] 16% | [4] 8.65% | [5] 11.4% | [6] 23.9%

Cc1ccccc1N=CC(C=O)[N+](=O)[O-] (stereo not given)
inactive: [1] -1.65% | [2] -9.8% | [3] 0.95% | [4] 4.1% | [5] -4.7% | [6] -5.65%

CN(C)CC1CCC(=C2CCCC2)C1=O (stereo not given)
inactive: [1] -8.9% | [2] -10.7% | [3] 11.8% | [4] 6.2% | [5] 3.6% | [6] 20.6%

Cc1ccc(C)c(NC(=O)CCC(=O)CC(=O)C(C)(C)C)c1
inactive: [1] -3.25% | [2] 8.35% | [3] 5.3% | [4] 15.5% | [5] -6.4% | [6] 12.7%

C(=N\N1CCN(/N=C/c2ccc(OCc3ccccc3)cc2)CC1)/c1ccc(OCc2ccccc2)cc1
inactive: [1] -12.6% | [2] -3.95% | [3] 7.65% | [4] -19.4% | [5] 0.2% | [6] -16.8%

C=CCNC(=S)Nc1ccc(OC(=O)NC(C)(C)C)cc1
inactive: [1] 2% | [2] 29.4% | [3] 26.4% | [4] -16.8% | [5] 25.3% | [6] 0.1%

CC(NC1=CC(=O)c2cccnc2C1=O)C(O)c1ccccc1 (stereo not given)
active: [1] 82.8% | [2] 80.8% | [3] 72.1% | [6] 71.3%
inactive: [4] 27.5% | [5] 64.2%

O=C(O)CCc1nc[nH]c1[N+](=O)[O-]
inactive: [1] -33.3% | [2] -10.6% | [3] -7.55% | [4] -44.9% | [5] 11.1% | [6] 8.1%

CCC(=O)c1ccc(F)cc1
inactive: [1] 10.2% | [2] -20.9% | [3] 4.5% | [4] 20.3% | [5] -5.3% | [6] 20.4%

Clc1ccc2ccccc2n1
inactive: [1] 15.1% | [2] -1.65% | [3] -6.4% | [4] -23.1% | [5] 9.8% | [6] -8.15%

O=C(Nc1ccccc1)OC1C=CC2CCC1C2 (stereo not given)
inactive: [1] 7.75% | [2] 3.35% | [3] 38.6% | [4] 12.8% | [5] 17.8% | [6] 58.3%

CCC(C)N(C(=O)C(C)Br)C(C)CC (stereo not given)
inactive: [1] 2.95% | [2] -9.4% | [3] -19.2% | [4] -39.2% | [5] -10% | [6] 5.9%

Cc1ccc(S(=O)(=O)NN=C2C(C)CC(C(C)(C)C)CC2C)cc1 (stereo not given)
inactive: [1] -24.8% | [2] 26% | [3] -41.9% | [4] 8.9% | [5] 44.6% | [6] -6%
